From PubChem BioAssay
L3MBTL1 block: inhibitors of human L3MBTL1; Potency, µM (top dose mostly 57.1 µM), without a hit: at the highest dose activity, negative = inhibition, actives largely listed as inhibitors; AlphaScreen L3MBTL1–H3K9me1 peptide binding; Q9Y468; 0.66% of 230,000 active; also: potency is read from the fitted curve at half-maximal effect; % is scaled to controls: 0 for no effect and ±100 for the full control effect; nearly all actives have a fitted effect of over 60% in size
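Displacement of a biotinylated histone H3(1-15) peptide monomethylated at Lys9 (75 nM) from L3MBTL1 (50 nM) was measured by AlphaScreen after a 30 min room-temperature compound incubation; cefsulodin titration served as intraplate control.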
PI5P4K alpha inh: PI5P4K alpha (human) kinase inhibition | P48426 | PI5P4Kalpha enzyme, ADP-Glo luminescence, 60 min; active compounds read low | max response, % | 1.2% of 330,000 active; active = max response of -50% or lower; inconclusive = between -30% and -50%; inactive = -30% or higher; also: value at the top dose of about 77 µM; % is scaled to controls: 0 for no effect and ±100 for the full control effect
Target sequence (P48426 whole entry, looked up): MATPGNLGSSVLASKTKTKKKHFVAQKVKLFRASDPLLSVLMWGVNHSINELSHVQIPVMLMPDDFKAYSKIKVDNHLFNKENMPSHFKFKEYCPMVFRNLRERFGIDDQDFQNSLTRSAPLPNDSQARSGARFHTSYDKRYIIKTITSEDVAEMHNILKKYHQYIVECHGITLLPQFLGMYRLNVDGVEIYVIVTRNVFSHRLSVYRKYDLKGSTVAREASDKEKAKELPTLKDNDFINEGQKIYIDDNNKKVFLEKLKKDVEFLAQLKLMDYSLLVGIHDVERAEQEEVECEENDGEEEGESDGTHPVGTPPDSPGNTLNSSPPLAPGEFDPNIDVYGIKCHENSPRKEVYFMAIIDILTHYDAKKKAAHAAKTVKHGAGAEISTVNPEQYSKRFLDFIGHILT
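Reactions run in 0.038 M HEPES pH 7.4, 0.28 mM EGTA, 0.1% CHAPS and 5% DMSO, with PI5P4Kalpha, substrate, compound and 5 microM ATP final, one hour at room temperature. Readout is ADP-Glo luminescence.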
JMJD2A Tudor inh: inhibitors of human JMJD2A Tudor domain | O75164 | AlphaScreen JMJD2A-Tudor / H3K4me3 peptide binding | Potency, µM (doses to about 114 µM), without a hit: top-dose activity change, negative = inhibition, usual class: inhibitors | 4.4% of 390,000 active | AID 504339; also: potency is read from the fitted curve at half-maximal effect; % is scaled to controls: 0 for no effect and ±100 for the full control effect; nearly all actives have a fitted effect of over 50% in size
BAZ2B inh: BAZ2B (human) inhibition; Q9UIF8; AlphaScreen BAZ2B-H3K14Ac peptide displacement; Potency, µM (highest dose often 114 µM), for the others: top-dose activity change, negative = inhibition, most hits filed as inhibitors; 4.4% of 360,000 active; also: potency is read from the fitted curve at half-maximal effect; % is scaled to controls: 0 for no effect and ±100 for the full control effect; nearly all actives have a fitted effect of over 60% in size
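Compounds, titrated to a top concentration of 110 uM, were incubated 30 min at room temperature with preformed BAZ2B/acetyl-K14 H3 peptide complex (50 nM each). Proximity signal was measured by AlphaScreen after 20 min with beads.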
HP1b chromo inh: HP1-beta chromodomain-methylated histone interaction inhibition; P83916; AlphaScreen HP1-beta / biotin-H3K9me3 peptide binding; Potency, µM (doses to about 114 µM), without a hit: at the highest dose activity change, negative = inhibition, most hits filed as inhibitors; 0.56% of 390,000 active; AID 540317; also: potency is read from the fitted curve at half-maximal effect; nearly all actives have a fitted effect of over 70% in size
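AlphaScreen: HP1-beta (50 nM) preformed 30 min with biotin-H3(1-18)K9me3 peptide (50 nM) in PBS pH 7.4, 0.01% Tween-20. Compound added for 30 min at RT, then streptavidin donor/nickel chelate acceptor beads (10 ug/mL) for 30 min.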
G9a inh: blocks human histone lysine methyltransferase G9a; G9a H3K9 monomethylation, AlphaScreen, 2 h; 8.8% of 350,000 active; Q96KQ7; Potency, µM (titrated, usually from 102 µM), for the others: at the highest dose activity, negative = inhibition, hits mostly inhibitors; also: potency is read from the fitted curve at half-maximal effect; % is scaled to controls: 0 for no effect and ±100 for the full control effect; nearly all actives have a fitted effect of over 75% in size
Target sequence (Q96KQ7 913-1193 limits assumed): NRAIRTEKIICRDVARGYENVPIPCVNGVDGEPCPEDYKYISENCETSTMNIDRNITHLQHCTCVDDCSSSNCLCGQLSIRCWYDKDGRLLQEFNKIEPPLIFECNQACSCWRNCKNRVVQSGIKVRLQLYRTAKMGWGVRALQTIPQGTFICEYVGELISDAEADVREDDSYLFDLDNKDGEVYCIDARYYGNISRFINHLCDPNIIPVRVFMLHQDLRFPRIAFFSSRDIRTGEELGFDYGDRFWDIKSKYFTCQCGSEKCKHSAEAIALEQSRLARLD
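G9a (20 nM) preincubated 15 min RT with compounds, then 500 nM biotinylated H3K9 peptide and 20 uM SAM added; 2 h RT reaction. Monomethyl-H3K9 product detected by AlphaScreen with anti-H3K9me1 antibody, streptavidin donor and anti-rabbit IgG acceptor beads.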
The depositor's hits bear a star; ? = inconclusive; . = not tested or not shown; [ ] = remark or other dose. This is a sample that favours compounds with a hit; in the whole collection about 11% have one here. Unless noted, calls follow the shape of the dose curve; as a rule, active = well fitted inhibition curve with a large enough effect; inconclusive = small, poorly fitted or top-dose-only effect; inactive = no such curve, though single readings can be large or run the other way.

SMILES	L3MBTL1 block	PI5P4K alpha inh	JMJD2A Tudor inh	BAZ2B inh	HP1b chromo inh	G9a inh
Cc1ccc(/C=N/N2CCN(Cc3cccc4ccccc34)CC2)s1	11.9%	-6.0	-31.4%	-6.2%	-20.2%	20.0%[0.501 µM]
C/C(=N\Nc1ncc(Cl)cc1Cl)c1ccc(N2CCOCC2)cc1	-13.1%	5.4	-1.5%	50.1µM*	21.1%	56.2µM*
NC(=O)c1cc(-c2csc(NCCc3ccccc3)n2)ccc1O	.	-18.9	?	56.2µM*	?	35.5µM*
COCCCN(C(=S)Nc1c(C)cc(C)cc1C)C(C)c1ccccn1 (stereo not drawn)	3.7%	1.1	-7.0%	-25.4%	6.0%	39.8µM*
CC(=N/O)/C(C)=N\NC(=O)c1ccccn1	.	-13.7	-17.9%	.	33.5%	0.6%
Cc1cccc(N=Cc2c(O)cc(C)oc2=O)c1	?	-8.2	-7.1%	11.5%	5.5%	?
Cc1cc(C)n(-c2nc(NCC3CCCO3)c3c4c(sc3n2)COC(C)(C)C4)n1 (stereo not drawn)	.	3.7	-15.2%	10.1%	33.6%	1.78µM*
CC1C2CCC(C2)C1OC(=O)c1ccccc1C(=O)O (stereo not drawn)	.	-0.1	.	.	.	.
CCOC(=O)NC1C=CS(=O)(=O)C1 (stereo not drawn)	-3.7%	1.1	-9.1%	-3.1%	21.2%	50.1µM*
O=C1NC(=S)SC1=Cc1ccc(F)cc1	.	-71.2*	-31.2%	.	-3.4%	.
COc1cccc(OCCOc2ccc(/C=C3/SC(=S)NC3=O)cc2)c1	.	-84.9*	56.2µM*	44.7µM*	?	7.94µM*
O=c1cnnc(N/N=C/c2ccc3c(c2)OCO3)[nH]1	.	-1.6	-5.9%[11.4 µM]	-27.4%	20.1%	44.7µM*
O=C(NCC1CCCO1)c1ccccc1NS(=O)(=O)c1cc([N+](=O)[O-])ccc1Cl (stereo not drawn)	3.9%	-0.2	-18.1%	.	33.9%	.
Cc1cccc(N=C2NC(=O)/C(=C/c3cccs3)S2)c1	22.3%	-15.2	-29.6%	-4.5%	-1.8%	1.6%[59 µM]
CCC(C(=O)N1CCN(c2cccc(Cl)c2)CC1)c1ccccc1 (stereo not drawn)	4.2%	7.5	27.5%	20.0%	44.2%	-6.2%[12.7 µM]
CCN(CC)c1ccc(/C=C2\C(=O)N(c3nnc(C)c(=O)[nH]3)N=C2C)cc1	?	-12.5	20µM*	8.91µM*	-1.5%	50.1µM*
CN(C)c1ccc(-c2nn3c(-c4ccc(Cl)cc4Cl)nnc3s2)cc1	-8.1%	.	.	1.4%	.	14.1µM*
C[C@H](NC(=O)/C=C/[C@H]1O[C@@H](n2ccc(=O)[nH]c2=O)[C@H](O)[C@@H]1O)C(=O)O	.	3.5	.	.	.	.
O=[N+]([O-])c1cccc(Cn2cnc3c(=S)nc[nH]c32)c1	.	-11.2	-12.4%	.	24.4%	.
COc1cccc(CNC(=O)Nc2ccc3c(c2)N(C)C(=O)c2ccccc2S3)c1	.	.	-28.1%	-20.9%	29.7%	-40.0%[59 µM]
O=C1CC(c2ccco2)CC(O)=C1C=Nc1ccc(Br)cc1 (stereo not drawn)	.	-19.6	-14.0%	-37.5%	8.8%	14.1µM*
CC1=C(CC(=O)O)c2cc(F)ccc2/C1=C\c1ccc(S(C)(=O)=O)cc1	.	.	.	.	.	38.8%[12.7 µM]
NC(=S)Nc1nc2ccccc2[nH]c1=O	.	.	.	?	.	7.94µM*
C=CCn1c(SCC(=O)NCCCC)nc2scc(-c3ccco3)c2c1=O	-26.8%	-57.5*	56.2µM*	?	?	-22.0%[59 µM]
Cc1ccc(-n2ncc(C(=O)NCCN3CCOCC3)c2C2CCN(C(=O)OC(C)(C)C)CC2)c(C)c1	.	.	-9.1%	5.0%[57.1 µM]	25.1%	-3.2%[59 µM]
SMILES	L3MBTL1 block	PI5P4K alpha inh	JMJD2A Tudor inh	BAZ2B inh	HP1b chromo inh	G9a inh
CCc1ccc(CN2CCC(n3nccc3NC(=O)c3ccccc3OC)CC2)o1	.	3.0	.	.	.	.
Cc1ccc(-c2csc(/C(C#N)=C(\O)CN3CCN(C(=O)c4ccco4)CC3)n2)cc1	.	?	79.4µM*	?	-16.9%	-47.2%[12.7 µM]
Cc1ccc(N/N=C2\CC(=O)c3ccccc32)cc1Cl	?	.	.	11.2µM*	.	.
CC1=C(C)CS(=O)N(S(=O)(=O)c2ccccc2)C1 (stereo not drawn)	.	.	-20.0%	3.3%	29.6%	8.91µM*
CN1CCN(c2ncc3c(n2)CCN(Cc2ccc(Br)s2)C3)CC1	.	.	79.4µM*	-27.7%	11.0%	-6.0%[12.7 µM]
O=C(Cc1ccc(F)cc1)N/N=C/c1ccccn1	26.9%	-2.1	4.7%	?	36.6%	3.98µM*
COc1ccc(C)cc1NC(=O)c1cnc2ccc(C)cn2c1=O	.	.	-21.8%	2.7%	12.8%	-8.7%[59 µM]
CCOC(=O)c1cc2c(=O)n3ccccc3nc2n(CC(C)C)c1=NC(=O)COc1ccc(Cl)cc1	.	.	11.6%	7.0%	33.9%	9.8%[59 µM]
O=C(CCCC(=O)NCc1ccc(F)cc1)NCc1ccc(F)cc1	7.3%	2.4	-31.4%	-13.2%	-30.5%	20.8%
O=S(=O)(c1ccc(Cl)cc1)c1cc(O)ccc1O	-1.6%	-2.3	-24.0%	-24.8%	?	44.7µM*
CCOc1cc(/C=N/N=C2/NC(=O)C(CC(=O)O)S2)ccc1OCc1ccc(Cl)cc1Cl (stereo not drawn)	-28.6%	-63.1*	39.8µM*	28.2µM*	44.7µM*	.
COc1cc(/C=N/N=C2/NC(=O)C(CC(=O)O)S2)ccc1OCc1ccc(Cl)cc1 (stereo not drawn)	0.0%	-9.3	-33.6%	?	30.1%	5.6%
O=C(CN1CCN(S(=O)(=O)c2ccc3c(c2)OCCO3)CC1)Nc1cccc(F)c1	0.3%	-3.6	-6.1%	-3.8%	16.7%	56.2µM*
O=c1[nH][nH]cc1C=Nc1ccc(Cl)cc1	-3.6%	0.7	-20.3%	-26.1%	30.9%	-33.3%
CC[n+]1c(/C=C2\C=C(C)CC(C)C2)sc2ccccc21 (stereo not drawn)	-10.6%	-29.8	50.1µM*	?	3.2%	?
COc1ccc(OC)c(S(=O)(=O)Nc2ccc(O)c(Sc3ncn[nH]3)c2)c1	-3.2%	.	?	?	7.8%	7.94µM*
CCOc1ccc2nc(N3CCN(C(=O)CS(=O)(=O)c4ccc(F)cc4)CC3)sc2c1	.	.	-23.4%	-18.2%	18.6%	-1.3%[59 µM]
O=C(CN1C(=O)c2cccc3cccc1c23)Nc1ccccc1Br	.	.	-0.7%	2.6%[57.1 µM]	25.4%	-1.9%[59 µM]
Cc1cc(C)c2oc(C(=O)Nc3nc4ccc(Cl)cc4s3)cc(=O)c2c1	.	.	-12.8%	-1.5%	36.2%	-0.9%[59 µM]
O=C(Nc1ccccc1Cl)N1CCN(c2ccc3nnc(-c4ccccc4)n3n2)CC1	.	3.8	-15.2%	-29.8%	26.2%	50.1µM*
Cc1ccc(NC(=O)C(=O)NCc2ccc(Cl)cc2)cc1	.	.	-2.0%	0.4%	41.4%	17.4%[59 µM]
C=CCn1c(=S)[nH]c2scc(-c3ccc(C)o3)c2c1=O	4.5%	?	?	-0.8%	-10.8%	50.1µM*
